SKKanGAS inh: S. pyogenes SKKanGAS growth inhibitors in kanamycin, primary screen, streptokinase expression inhibitor project, SKKanGAS strain, BacTiter-Glo luminescence. 6 h. inhibition, % at 7.5 µM. 1.3% of 300,000 active. AID 1662, 2009;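 active = mean replicate score, as percent of positive control median, at least 50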;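 also: strain carries kanamycin resistance gene driven by streptokinase promoter and grows in 40 µg/ml kanamycin; loss of luminescence reflects streptokinase promoter inhibition or plain growth inhibition; 0% = median of DMSO wells and 100% = positive control at its reference dose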
IDE cell inh: human IDE inhibitors in live cells, primary screen, fluorescence polarization, HEK cells, FAbetaB substrate; inhibition, % at 5.59 µM; AID 434962, 2010; Insulin-degrading enzyme (Homo sapiens), P14735; 0.41% of 320,000 active; FAbetaB cleavage;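 active = percent inhibition above the average of all tested compounds plus 3 SD, set per screening campaign, cut at about 16% in these data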;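 also: IDE supplied by intact live HEK cells; FP after avidin binding of uncleaved biotin substrate so inhibition keeps polarization high; 0% = DMSO wells and 100% = 60 µM reference IDE inhibitor Ii1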
PP5 inh: PP5 phosphatase inhibitors, primary screen, biochemical, fluorescence. 0.18% of 320,000 active. inhibition, % at 6.7 µM. purified PP5c, OMFP substrate fluorescence. Serine/threonine-protein phosphatase 5 (Homo sapiens), P53041;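 active = inhibition above the campaign's mean inhibition across all tested compounds plus 3 SD, cut at about 9.5% in these data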;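 also: 0% = DMSO only and 100% = 100 µM cantharidin control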
Exocytosis inh: LAMP-1 surface exposure blockers, TALL-104 cells – cell-based, flow cytometry, MLPCN library, primary screen | TALL-104 LAMP-1 surface exposure; cells stimulated with thapsigargin and PMA | inhibition, % at 10 µM | 0.66% of 360,000 active;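 active = inhibition above about 55%, limit read from the data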
PP1 inh: PP1-alpha phosphatase inhibitors, primary screen, counter-screen for PP5 inhibitor project, biochemical, fluorescence, OMFP substrate, single point; Serine/threonine-protein phosphatase PP1-alpha catalytic subunit (Homo sapiens), P62136; AID 2235, 2010; purified PP1alpha; 0.9% of 320,000 active; inhibition, % at 6.7 µM;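 active = inhibition above the mean inhibition of all tested compounds plus 3 SD, computed separately for each screening campaign, cut at about 15% in these data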
Target sequence (P62136 whole entry, looked up): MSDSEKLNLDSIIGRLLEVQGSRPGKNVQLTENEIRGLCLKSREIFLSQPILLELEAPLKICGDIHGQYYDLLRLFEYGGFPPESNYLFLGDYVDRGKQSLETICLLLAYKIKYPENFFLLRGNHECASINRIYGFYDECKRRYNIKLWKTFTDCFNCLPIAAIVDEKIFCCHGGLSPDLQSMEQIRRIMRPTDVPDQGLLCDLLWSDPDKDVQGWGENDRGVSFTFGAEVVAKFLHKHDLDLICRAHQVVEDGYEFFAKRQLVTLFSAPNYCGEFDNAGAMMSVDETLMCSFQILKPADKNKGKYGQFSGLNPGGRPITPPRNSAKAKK
IDE cell activ: human IDE activators in live cells, primary screen, fluorescence polarization, HEK cells, FAbeta-B substrate; Insulin-degrading enzyme (Homo sapiens), P14735; 0.073% of 340,000 active; activation, % at 5.96 µM; FAbeta-B cleavage; 0% vehicle, 100% cell-free pure enzyme wells;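 active = activation above the mean of all tested compounds plus 3 SD, set per screening campaign, cut at about 17% in these data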
The depositor's hits bear a star; nt = no result shown. Hits are enriched below; roughly 2.8% of the tested compounds scored in any of these assays.

SMILES	SKKanGAS inh	IDE cell inh	PP5 inh	Exocytosis inh	PP1 inh	IDE cell activ
COc1cccc(/C=N/NC(=S)NCCc2ccccc2)c1	-4	1	4	58*	2	5
O=C(Nc1nc(-c2ccccc2)cs1)c1ccc(N2CCOCC2)c([N+](=O)[O-])c1	19	1	3	84*	4	2
COc1ccccc1C(=O)NC(=O)COC(=O)CN1C(=O)NC2(CCCCC2C)C1=O (centres undefined)	-6	-7	0	2	-5	2
O=C(O)c1ccc(/C=N\Nc2ccc(S(=O)(=O)N3CCOCC3)cc2[N+](=O)[O-])cc1	4	3	1	2	0	3
COc1ccc(NC(=O)C2(C)CCN2Cc2ccc(OC(F)(F)F)cc2)cc1OC (centres undefined)	nt	nt	nt	9	nt	nt
CCc1nc2ccc(C(=O)NC3CCN(Cc4ccccc4)CC3)cn2c1N(C)Cc1cccs1	nt	nt	nt	8	nt	nt
Cc1ccc(C(=O)NCC(=O)OCN2C(=O)c3ccccc3C2=O)cc1C	nt	0	1	-4	-3	0
CCOC(=O)c1c(NC(=S)N2CCN(C)CC2)sc(C)c1-c1ccccc1	50*	nt	nt	-5	nt	2
O=C(CN1CCN(CN2C(=O)NC3(CCCCCC3)C2=O)CC1)Nc1ccc(F)cc1	nt	-2	-1	0	-1	19*
CCn1c(SCC(=O)N/N=C(/C)c2ccncc2)nc2ccccc21	28	12	0	60*	-2	-4
O=C1c2cccc(O)c2C(=O)c2c(O)cc(CO)cc21	-10	-3	1	nt	1	nt
CC1(C(=O)NC2CCc3ccccc32)CCN1CCc1ccccc1 (centres undefined)	nt	nt	nt	0	nt	nt
COc1ccc(/C=N/NC(=O)c2cccc(O)c2)cc1Cn1nc(C)c([N+](=O)[O-])c1C	-10	-5	1	1	-2	4
O=[N+]([O-])c1cc(S(=O)(=O)C(F)(F)F)ccc1Sc1nc2ccccc2[nH]1	99*	10	6	2	4	6
CN(C)c1nc(=NCc2ccco2)ss1	38	6	2	76*	0	-6
C=CCC(Nc1ccccc1)C12C=CC(O1)C(C(=O)OC)=C2C(=O)OC (centres undefined)	-1	1	2	90*	-1	1
Cc1ccc(-c2ccc(/C=C/C(=O)c3ccccc3)o2)cc1	-6	-4	-1	68*	3	-5
O=C(N/N=C/c1ccc([N+](=O)[O-])o1)c1cn(-c2ccccc2)nc1-c1ccc(Cl)cc1	107*	2	-2	-7	7	1
O=C(/C=C/c1ccc(-c2ccccc2)o1)c1ccccc1	-9	0	-4	78*	1	-4
CSc1ccc(-c2nc(O)c3cnccn23)cc1	-14	-1	2	10	3	6
O=C(CC(=O)c1cccs1)c1ccncc1	nt	nt	nt	1	nt	4
Cc1ccccc1NC1=C/C(=N\S(=O)(=O)c2ccc(C(=O)O)cc2)c2ccccc2C1=O	95*	1	9	-2	4	5
COc1ccc(C2/C(=C(/O)c3ccc(C)cc3)C(=O)C(=O)N2C)c(OC)c1 (centres undefined)	0	0	3	0	2	2
O=[N+]([O-])c1ccc(C(O)C(CO)NC(=S)Nc2ccccc2)cc1 (centres undefined)	21	6	0	1	1	-2
Cc1ccc(Nc2nc(N)c([N+](=O)[O-])c(NCc3ccco3)n2)cc1C	60*	2	5	11	6	0
SMILES	SKKanGAS inh	IDE cell inh	PP5 inh	Exocytosis inh	PP1 inh	IDE cell activ
CN(C(=O)CSc1nnc(Cc2cccs2)n1C1CC1)C1CCS(=O)(=O)C1 (centres undefined)	nt	nt	nt	0	nt	3
O=c1cc(O)c2sc3nc(-c4cccnc4)cc(C(F)(F)F)c3c2[nH]1	21	6	3	-9	18*	1
COc1ccc(C(=O)NCCc2cccc(Cl)c2)cc1OC1CCN(C(C)=O)CC1	13	7	-5	5	10	5
COC(=O)c1cc(Cl)cc2c(C)c(C3(O)CCCCC3)[nH]c12	43	2	6	7	4	0
O=C(CN1C(=O)COc2ccc(S(=O)(=O)N3CCCCC3)cc21)NCc1ccc(F)cc1	103*	1	2	10	3	2
CCN1CCc2c(sc(NC(=O)c3ccc(S(=O)(=O)N4CCCC4)cc3)c2C(=O)NC)C1	50*	0	4	0	1	1
O=C(Nc1ccc(Cl)cc1)C(Cl)C(=O)c1ccccc1 (centres undefined)	-4	-2	2	96*	0	3
COc1ccc2nc(Cl)c(/C=N/Nc3ccccn3)cc2c1	1	1	-2	-3	16*	3
O=C(CCCN1CCN(c2ccccc2)CC1)c1ccc(F)cc1	nt	nt	nt	0	nt	nt
NNc1nc(-c2ccccc2)c2cc(Br)ccc2n1	65*	-7	0	-22	3	5
O=C(C[C@H]1C/C=C\C[C@H](NC(=O)OCC2c3ccccc3-c3ccccc32)C(=O)OC[C@H]2CCCN2C1=O)NCCO	nt	7	nt	59*	nt	2
Cc1cc(O)c(Sc2ncn[nH]2)cc1NS(=O)(=O)c1ccc(Cl)cc1	nt	2	1	-7	-5	-2
Oc1c(Cl)cc(Cl)c2c1NCCC2	69*	nt	nt	31	nt	-3
CNc1ccc2c3c(cccc13)C(=O)N(C)C2=O	-19	-32	-26	15	-42	59*
CC(C)(C)[C@@H]1CCC(=O)N(CC[C@H](Sc2ccccc2)c2ccccc2)CC1	79*	3	3	-1	11	3
Cc1nn(C)c(Cl)c1/C=N/OC(=O)c1ccccc1	10	0	-2	-2	-2	2
O=C(O)CCCCN1C(=O)/C(=C\c2ccc(OCc3ccccc3)c(OCc3ccccc3)c2)SC1=S	50*	0	2	1	-2	7
C[N+](C)(CCOc1ccccc1)Cc1ccccc1 (tested in a mixture with another compound)	1	5	2	1	2	-3
C(=N\Nc1nc2ccccc2s1)/c1ccccn1	75*	-4	-1	nt	-3	nt
COCc1ccc(-c2ccc3c(c2)c(C#Cc2ccsc2)c(-c2cc(OC)cc(OC)c2)n3C)cc1	nt	2	2	19	9	1
C/C(=N/Nc1cc(-c2ccccc2)nc(-c2ccccc2)n1)c1ccc(O)cc1	99*	9	7	8	1	0
